# Data: the supplement of paper PMC7393113
# ± gives the standard deviation of the averaged measurements.
# System: iBMDM (immortalised mouse bone-marrow-derived macrophages), LPS-stimulated
# Assay: mitochondrial superoxide (MitoSOX fluorescence) fold increase over unstimulated control; higher = more LPS-induced mitochondrial ROS (less inhibition)
# Details: inhibitor concentration: 500 nM; LPS: 100 ng/ml; time after LPS: 4 h
# In short: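 After 20 h in phenol-red-free 1% FCS/DMEM in black 96-well plates, immortalised mouse bone-marrow-derived macrophages were exposed to kinase inhibitors (500 nM) for 30 min, 1 μM MitoSox for 10 min and then LPS (100 ng/ml). A ClarioStar plate reader recorded fluorescence at 510/580 nm every 60 min for 4 h. The reported mitochondrial superoxide is the mean fold induction versus untreated macrophages over triplicate wells.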
row,SMILES,mitochondrial superoxide
1,Cc1cc(C)c(/C=C2\C(=O)Nc3ccccc32)[nH]1 [Semaxanib (SU5416)],1.3 ± 0.039
2,C=CC(=O)Nc1ccc2ncnc(Nc3cccc(Br)c3)c2c1,1.3 ± 0.061
3,O=C(O)[C@]1(Cc2cccc(Nc3nccs3)n2)CC[C@@H](Oc2cccc(Cl)c2F)CC1,1.51 ± 0.044
4,COc1cc2ncnc(Nc3ccc(F)c(Cl)c3)c2cc1OCCCN1CCOCC1 [Gefitinib (ZD1839)],1.77 ± 0.025
5,O=C(NC(NC(=S)Nc1ccc(F)c([N+](=O)[O-])c1)C(Cl)(Cl)Cl)C(c1ccccc1)c1ccccc1 (stereo not drawn),1.37 ± 0.015
6,CS(=O)(=O)c1cccc(CNc2nc(Nc3ccc4c(c3)CCC(=O)N4)ncc2C(F)(F)F)c1,1.3 ± 0.014
7,Cc1cc([C@@H](C)Nc2ccccc2C(=O)O)c2nc(N3CCOCC3)cc(=O)n2c1,1.21 ± 0.027
8,Cn1cnc2c(F)c(Nc3ccc(Br)cc3Cl)c(C(=O)NOCCO)cc21 [Selumetinib (AZD6244)],1.61 ± 0.081
9,Cc1[nH]nc2ccc(-c3cncc(OC[C@@H](N)Cc4ccccc4)c3)cc12,1.68 ± 0.098
10,Cc1cc(Nc2ncnc3ccc(-c4ccc(CNCCS(C)(=O)=O)o4)cc23)ccc1Oc1ccn2ncnc2c1 [HER2-Inhibitor-1],1.57 ± 0.063
11,"Cc1[nH]c(/C=C2\C(=O)Nc3ccccc32)c(C)c1CCC(=O)O [TSU-68 (SU6668, Orantinib)]",2.16 ± 0.12
12,CC(C)CCN1c2nc(Nc3cc(F)c(O)c(F)c3)ncc2N(C)C(=O)C1C (stereo not drawn),1.321 ± 0.0097
13,CNC(=O)Nc1ccc(-c2nc(N3CC4CCC(C3)O4)c3cnn(C4CCC5(CC4)OCCO5)c3n2)cc1,1.58 ± 0.024
